High-throughput results as filed in PubChem.
A selection: hits, their analogues and other compounds. The true share with any hit is near 13%.
USP30 inh: human USP30 deubiquitinase inhibition; Q70CQ3; purified USP30, Ub-rhodamine cleavage fluorescence; inhibition, % at 25 µM; hit rate 5.3% among 47,000
Target sequence (Q70CQ3 whole entry, looked up): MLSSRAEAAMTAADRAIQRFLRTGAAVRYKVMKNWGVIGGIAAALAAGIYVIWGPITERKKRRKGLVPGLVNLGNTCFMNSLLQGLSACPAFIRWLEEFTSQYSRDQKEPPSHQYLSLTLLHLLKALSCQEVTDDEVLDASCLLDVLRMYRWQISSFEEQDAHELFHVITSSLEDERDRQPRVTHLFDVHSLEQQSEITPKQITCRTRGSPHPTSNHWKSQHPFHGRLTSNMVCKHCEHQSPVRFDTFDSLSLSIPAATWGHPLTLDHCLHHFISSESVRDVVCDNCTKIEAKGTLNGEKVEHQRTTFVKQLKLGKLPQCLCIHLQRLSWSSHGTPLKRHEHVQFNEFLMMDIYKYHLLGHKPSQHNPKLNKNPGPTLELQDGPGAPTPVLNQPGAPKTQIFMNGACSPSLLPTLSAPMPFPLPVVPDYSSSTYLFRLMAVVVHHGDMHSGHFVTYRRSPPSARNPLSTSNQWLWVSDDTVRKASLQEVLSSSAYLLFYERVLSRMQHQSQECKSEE
OTUD3 block: human OTUD3 deubiquitinase inhibition; AID 1645858; inhibition, % at 25 µM; Q5T2D3; purified OTUD3, Ub-rhodamine fluorescence, 2 h; hit rate 0.7% among 47,000
USP28 block: blocks human USP28 ubiquitin-rhodamine cleavage. Q96RU2. purified USP28, Ub-rhodamine cleavage fluorescence, 30 min. AID 1645857. inhibition, % at 25 µM. hit rate 3% among 47,000
USP8 block: blocks human USP8 ubiquitin-rhodamine cleavage | purified USP8, Ub-rhodamine cleavage fluorescence, 30 min | inhibition, % at 20 µM | hit rate 4.2% among 47,000 | AID 1645853
USP17 inh: blocks human USP17 ubiquitin-rhodamine cleavage; A8MUK1; purified USP17, Ub-rhodamine cleavage fluorescence, 3 h; inhibition, % at 50 µM; hit rate 6.5% among 47,000
* = called active by the depositor; i = inactive; . = no result shown. No stated cut-off is given here; in the data, active means inhibition above about 30%; inactive means the rest.

SMILES	USP30 inh	OTUD3 block	USP28 block	USP8 block	USP17 inh
CC(C)c1ccccc1NC(=O)c1c2c(nc3ccccc13)CCN(Cc1ccccc1)C2	-376	-99	-87	6	-82
NCCNC(=O)N1CCC2(CC1)OC(=O)N(Cc1ccccc1)c1ccccc12	5	5	34*	-11	-8
COc1ccc(NC(=O)Cn2c(=O)n(Cc3ccco3)c(=O)c3ccc(C(=O)NC4CCCC4)cc32)cc1	10	9	0	60*	11
CCn1c(SCC(=O)Nc2cccc(Cl)c2C)nc(=O)c2c(C)cc(C)nc21	-203	-43	-46	-1	-64
COCCCNC(=O)C1c2ccccc2C(=O)N(Cc2ccccc2)C12CCCC2 (configuration not stated)	-15	-7	-12	-8	.
O=C(c1ccc(Cl)cc1)c1c[nH]cc1-c1c(F)cccc1Cl	54*	6	19	10	32*
Cc1ocnc1C(=O)N1CCC2(C/C=C/CCOc3ccccc3C(=O)NC2)CC1	25	15	11	21	14
CN(C)S(=O)(=O)c1ccc(C(=O)Oc2ccc(-c3ccc(C#N)cc3)cc2)cc1	31*	8	3	14	18
COC(=O)c1cc2c(ccn2C)n1CC(=O)N1CCN(c2ccccc2F)CC1	-132	-53	-25	-5	-17
O=C(Cn1c(=O)n(Cc2ccncc2)c(=O)c2ncccc21)Nc1cccc(F)c1	1	2	4	9	-2
Cc1cnc2c(S(=O)(=O)N(C)Cc3ccc(F)c(F)c3)cccc2c1	5	-2	1	-2	-1
O=C(C1CN(C(=O)CN2C(=O)COc3ccccc32)c2ccccc2O1)N1CCOCC1 (configuration not stated)	-20	-4	-7	4	-2
c1cncc(CN2CCC[C@H]2c2nc(-c3ccc(-c4cncnc4)nc3)no2)c1	-82	0	-2	1	-37
Cc1c(OCc2ccc(Cl)cc2Cl)ccc2c1OC(C)(C)CC2=O	29	12	6	12	27
O=C(Cc1cccc2ccccc12)Nc1ccc2c(c1)NC(=O)CO2	30*	1	50*	3	19
CCOC(=O)C1C(=O)NC(c2ccccc2)=NC1c1ccc(C(F)(F)F)cc1 (configuration not stated)	41*	7	13	23	21
N#Cc1ccc(C(=O)N2CCc3sccc3C2c2ccccc2)cc1 (configuration not stated)	-5	4	4	-271	-22
O=C(Nc1ccccc1)N1C2CCC(O)(CC2)C1CN1CCOCC1 (configuration not stated)	-11	-5	-9	4	-13
CCN(CC)c1ccc(NC(=O)C2=CCN(S(=O)(=O)c3ccc(F)cc3)CC2)c(C)c1	14	-3	35*	-11	-4
COc1ccc(C2Nc3ccccc3C(=O)N2c2ccc3c(c2)OCO3)cc1O (configuration not stated)	14	10	13	57*	45*
COc1ccc(NC(=O)CCCCn2c(=O)[nH]c3ccccc3c2=O)cc1OC	3	-4	-4	-7	17
COc1ccccc1NC(=O)c1nn(-c2cccc(F)c2)c(OC)cc1=O	76*	9	18	17	46*
Cc1ccc(S(=O)(=O)N2CCCCC2)cc1NC(=O)Cc1cccc(F)c1	-4	-3	60*	2	-9
CC(=O)N[C@H]1CCO[C@@H](c2cccc(NC(=O)c3nccc4ccccc34)c2)C1	8	5	4	7	9
CC(C)OCCCn1c(=O)c2ccccc2n2c(CCC(=O)NCc3ccc4c(c3)OCO4)nnc12	40*	21	19	17	29
SMILES	USP30 inh	OTUD3 block	USP28 block	USP8 block	USP17 inh
c1ccc(-c2cc(-c3csc(-c4ccc5c(c4)OCCO5)n3)on2)cc1	35*	40*	24	-23	51*
Cn1c(=O)n(CC(=O)Nc2ccc(F)c(Cl)c2)c(=O)c2ccccc21	5	6	0	16	2
Cc1nsc(NC(=O)c2oc3ccc(Cl)cc3c2C)n1	21	3	8	15	16
Cc1c(C(=O)NCc2ccc3c(c2)OCO3)oc2ccc(S(=O)(=O)N3CCC4(CC3)OCCO4)cc12	-8	8	8	-13	0
Cc1cc(C(F)(F)F)c2c(N)c(C(=O)Nc3cccc(C(F)(F)F)c3)sc2n1	i	-186	-230	-26	-155
Cc1cc(O)c2c(c1)C(=O)c1cc(O)ccc1C2=O	-11	4	2	2	0
O=C(O)CN1CCC2(CCC1=O)NC(=O)c1cc(Cl)ccc1N2 (configuration not stated)	3	7	9	9	15
O=C(OCC(=O)N1CCCc2ccccc21)c1c(F)cccc1Cl	31*	13	24	-90	10
CCOc1ccccc1-c1nn2c(-c3cccnc3)nnc2s1	-2	-6	-1	-23	0
Cc1nc(N2CCCC2)ncc1-c1cc(=O)[nH]c(NCCc2ccccc2)n1	64*	5	5	13	50*
O=C(Cn1c(=O)n(Cc2ccc3c(c2)OCO3)c(=O)c2ncccc21)c1ccccc1	54*	2	15	-7	6
O=C(CCc1c[nH]c2ccccc12)OCC(=O)c1cc2c3c(c1)CC(=O)N3CCC2	.	0	.	32*	62*
c1ccc(-n2ncc3c(NCC4CCCO4)ncnc32)cc1 (configuration not stated)	31*	11	6	16	15
COc1ccc(NC(=O)CSc2nnc(-c3ccc(F)cc3)c3ccccc23)c(OC)c1	-9	8	39*	7	12
CCN(CC)S(=O)(=O)c1ccc(O)c(NC(=O)COc2ccccc2F)c1	30	-7	-17	11	33*
Cc1cc(C)cc(NC(=O)Nc2ccccc2OCc2cc(=O)n3c(ncn3C(C)C)n2)c1	-27	-17	-6	50*	-10
COc1cccc(CNC(=O)CC(c2ccc(F)cc2)n2cccc2)c1 (configuration not stated)	-141	-12	-40	-7	-48
COc1cc2c(cc1OC)-c1cc(Nc3ccc(Br)cc3)nc(=O)n1CC2	53*	-5	23	8	25
O=C(C1CCCC1)N1CCC(c2nc3c(nnn3Cc3cccc(Cl)c3)c(=O)[nH]2)CC1	26	-4	15	2	7
Cc1cccc2sc(NC(=O)c3nnn(-c4ccc(F)cc4)n3)nc12	19	3	15	19	56*
Cc1ccc(COc2cc(C(=O)NC(C)C)c3ccccc3n2)cc1	35*	8	12	-4	10
COc1ccc(OCC(=O)N2CCC(c3nc4ccccc4cc3C(N)=O)CC2)cc1	-18	0	-4	-70	-11
O=C(O)Cc1ccc(NC(=O)C2Cc3ccccc3C(=O)O2)cc1 (configuration not stated)	2	3	3	-13	-6
CN1[C@@H](CCC(=O)N2CCC(O)CC2)CNC(=O)[C@@H]2[C@H]1CCN2Cc1ccc(C(F)(F)F)cc1	10	2	11	32*	-39
CC(=O)c1cccc(NC(=O)Nc2ccc(CCc3nc4ccccc4n3C)cc2)c1	19	11	21	29	33*
O=c1c2[nH]c3ccc(F)cc3c2ncn1Cc1ccc2c(c1)OCO2	24	8	12	24	17
COc1cc(NC(=O)c2csc(-c3ccc(C)n3C)n2)cc(OC)c1	-25	-13	-7	11	11
c1ccc(CNc2cc(-c3ccccc3)nc(-c3ccncc3)n2)cc1	-231	-76	-66	-8	-86
Cc1ccccc1NC(=O)Cc1nc(-c2cccc3ccccc23)cs1	17	0	14	73*	47*
